# Source: PubChem BioAssay (National Center for Advancing Translational Sciences (NCATS))
# TGFb SMAD3 inh: inhibitors of TGF-b signaling | HepG2 CAGA-GFP TGF-b/SMAD3 reporter, GFP fluorescence, 18 h; TGF-beta stimulated, 500 pg/mL final | Potency, µM (series often up to 46.1 µM), most hits filed as inhibitors | 410,000 tested, 1.2% active; note: nearly all actives have a fitted effect of over 65% in size
#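 First, reporter cells (HEPG2 CAGA-GFP) rested 2 h at 37 degrees C. Next, compounds were pinned in and TGF-beta added to 500 pg/mL final. After 18 h, GFP was imaged per cell and summed per well.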
# TDP1 inh: blocks human tyrosyl-DNA phosphodiesterase 1; Q9NUW8; 350,000 tested, 0.28% active; recombinant TDP1, AlphaScreen DNA substrate cleavage; Potency, µM (doses to about 130 µM), hits mostly inhibitors; note: nearly all actives have a fitted effect of over 40% in size
# Target sequence (Q9NUW8 whole entry, looked up): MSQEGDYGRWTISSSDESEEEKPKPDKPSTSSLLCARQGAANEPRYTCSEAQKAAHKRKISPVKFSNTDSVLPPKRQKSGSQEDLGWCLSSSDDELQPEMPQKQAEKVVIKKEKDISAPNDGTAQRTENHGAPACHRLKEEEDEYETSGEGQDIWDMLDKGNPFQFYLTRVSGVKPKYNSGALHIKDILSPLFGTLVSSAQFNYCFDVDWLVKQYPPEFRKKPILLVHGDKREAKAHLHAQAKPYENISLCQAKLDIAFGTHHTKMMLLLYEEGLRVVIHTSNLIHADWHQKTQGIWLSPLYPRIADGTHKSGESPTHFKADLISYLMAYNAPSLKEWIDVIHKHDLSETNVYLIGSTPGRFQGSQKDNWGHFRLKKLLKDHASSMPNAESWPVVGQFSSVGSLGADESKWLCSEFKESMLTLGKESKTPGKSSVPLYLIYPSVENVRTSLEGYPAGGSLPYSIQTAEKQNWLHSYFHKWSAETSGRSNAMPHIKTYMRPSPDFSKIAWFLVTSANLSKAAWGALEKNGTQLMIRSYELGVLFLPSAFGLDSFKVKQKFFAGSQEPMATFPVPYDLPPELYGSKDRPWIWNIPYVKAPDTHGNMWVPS
#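 Steps: enzyme plus compound, 15 min RT; add biotin/phosphotyrosine-FITC oligonucleotide (15 nM final), react 5 min; add donor/acceptor beads (10 ug/ml final), 10 min; read AlphaScreen. Tdp1 at 1 nM final.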
# HepG2 viability: kills HepG2 cells in TGF-b inhibitor counter-screen | HepG2 CAGA-GFP viability, ATP luminescence, 18 h | Potency, µM (highest dose often 46.1 µM), actives largely listed as cytotoxic | 410,000 tested, 0.76% active
#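 HepG2 CAGA-GFP cells (1000/well, DMEM with 1% FBS) received compound, then TGF-beta at 500 pg/mL final, and were incubated 18 hours at 37 degrees C. Viability was read by CellTiter-Glo luminescence. Media-only wells were set as complete cell-killing and DMSO as no toxicity.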
# DT40 TDP1 no CPT: qHTS for Inhibitors of human tyrosyl-DNA phosphodiesterase 1 (TDP1): qHTS in cells in absence of CPT; Potency, µM (titrated, usually from 46.2 µM), most hits filed as inhibitors; DT40 Tdp1-/- hTDP1 cells, no CPT, ATP luminescence, 48 h; 420,000 tested, 15% active; note: nearly all actives have a fitted effect of over 55% in size
#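 Luminescent ATP content (CellTiter-Glo) served as the growth readout. Knockout chicken DT40 cells expressing human TDP1 were exposed to compounds without camptothecin for a minimum 48 hr at 37 °C.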
# IL1B secr inh: blocks inflammasome-driven IL-1 beta release | THP-1 LPS/ATP IL-1B secretion, AlphaLISA, 16 h; stronger effect = lower value | 360,000 tested, 4.7% active | AID 743279 | activity change, % at 57.5 µM; in the data active = activity change below about -50%; inconclusive = mostly about -30% to -49%
#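 Secreted IL-1B measured by AlphaLISA bead assay after 16 h compound exposure of THP-1 cells; compounds (final up to 57.5 uM) added 1 h before LPS (250 ng/mL) and ATP (1.25 mM) stimulation; lower signal means less secretion.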
# DT40 TDP1 CPT: growth inhibition of DT40 Tdp1-/-;hTDP1 cells with camptothecin (screen for TDP1 inhibitors); chicken DT40 Tdp1-/-;hTDP1 cells + 20 nM CPT, ATP luminescence, 48 h; Potency, µM (titrated, usually from 46.2 µM), actives largely listed as inhibitors; 420,000 tested, 12% active; AID 686979; note: nearly all actives have a fitted effect of over 55% in size
#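 Chicken DT40 Tdp1-/- cells complemented with human TDP1, 400 cells/well, exposed to compounds plus 20 nM camptothecin for at least 48 h at 37 C; viability read as ATP content by CellTiter-Glo luminescence.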
# Hits are given with their value; i = inactive; ? = inconclusive; nt = no result given; ! = a repeat was not active; [ ] = dose if it differs, or a comment. In the library only some 19% were active in any assay of this set; here they are far more common. Unless noted, calls come from the whole dose curve; as a rule, active = well fitted curve in the direction sought with a large enough effect; inconclusive = small, poorly fitted or top-dose-only effect, or another doubt; inactive = no such curve, though single readings can be large; an effect the other way counts as inactive or inconclusive.
SMILES,TGFb SMAD3 inh,TDP1 inh,HepG2 viability,DT40 TDP1 no CPT,IL1B secr inh,DT40 TDP1 CPT
CCN(CCCNC(=O)CSc1cc(=O)n(C)c2cc(Cl)ccc12)c1ccccc1,?,i,i,?,nt,?
Cc1c(C(=O)Nc2ccc(F)cc2F)oc2c1-c1nn(Cc3c(F)cccc3Cl)cc1CC2,i,i,i,?,nt,?
Cc1ccc(NC(=O)CCCN2C(=O)NC(C)(C)C2=O)cc1,i,i,i,i,i,i
COc1ccc2oc(C(=O)OCC(=O)N(C)CC(=O)Nc3ccc(F)cc3)c(C)c2c1,i,nt,i,i,i,i
CCOCCCNS(=O)(=O)c1ccc(NC(=O)N2c3ccccc3Sc3ccccc32)cc1,?,i,i,?,?,23.1µM
COc1ccc(CCNC(=O)COc2ccc3c(C)cc(=O)oc3c2)cc1OC,i,nt,i,13µM,i,?
C(=C\c1ccccc1)/CN1CCN(C(c2nnnn2Cc2ccccc2)C2CC2)CC1 (centres undefined),?,nt,i,16µM,?,16µM
COCCn1c(=NC(=O)CSC(C)=O)sc2cc(OC)ccc21,i,i,i,?,i,?
CCC[N+](CC#Cc1ccccc1)(CCC)CC(=O)c1ccc(Cl)cc1,i,i,i,26µM,-71,?
COc1ccc(C)cc1NC(=O)CSc1nc2ccccc2nc1N1CCCC1,i,nt,i,21µM,i,?
C=CCNC(=S)NNC(=O)c1ccc(OCCCC)cc1,i,i,i,i,i,i
COc1ccc2cc(CNCc3ccccc3Cl)c(N3CCCC(CO)C3)nc2c1 (centres undefined),nt,nt,nt,?,nt,i[9.04 µM]
CCc1nn(CC(=O)NCCN(CC(C)C)CC(C)C)c(=O)c2cc3sc(C)cc3n12,i,i,i,21µM,nt,15µM
CCOC(=O)C(=O)N(C)c1c(CC)nc2c(OCc3ccccc3C)cccn12,i,nt,i,i,i,i
O=c1c2ccccc2nc2n1C(CSCc1ccc(Cl)cc1Cl)CS2 (centres undefined),i,i,i,6.5µM,?,9.2µM
COc1ccc(Cl)cc1NC(=O)Cn1nc(C(F)(F)F)c2c1CCC2,?,i,i,?,nt,?
c1ccc2nc3c(cc2c1)CCCCC3,i,i,i,13µM,i,18µM
CCCCCCN1C[C@@H](O)[C@H](n2cc(-c3ccc(F)cc3)nn2)C[C@@H]1c1ccccc1,?,nt,i,?,i,i
COc1ccccc1N1CCN(C(=O)c2cccc(S(=O)(=O)NCc3cccnc3)c2)CC1,i,i,i,?,i,16.4µM
CCCCSc1nc(SCC(=O)NCc2ccco2)c2c3c(sc2n1)COC(C)(CC)C3 (centres undefined),i,i,i,i,i,i
CSc1ccc(S(=O)(=O)NCCOc2ccccc2C)cc1,i,i,i,?,i,25.9µM
Cc1ccccc1Nc1nn2c(=O)c3ccccc3nc2s1,i,i,i,?,i,?
C=CCNC(=O)/C(C#N)=C/c1ccccc1[N+](=O)[O-],i,i,i,?,-62,i
CCC(=O)NC(c1ccco1)c1cc(Br)c2cccnc2c1O (centres undefined),3.98µM,nt,i,nt,nt,nt
COc1ccc(C(CCNCc2ccc(N(C)C)cc2)c2ccccc2OC)cc1 (centres undefined),?,nt,i,15µM,-101,18µM
SMILES,TGFb SMAD3 inh,TDP1 inh,HepG2 viability,DT40 TDP1 no CPT,IL1B secr inh,DT40 TDP1 CPT
CCN(CC)CCCNC(=S)N(Cc1cccnc1)Cc1cc2cccc(C)c2[nH]c1=O,i,i,i,i,?,i
Cc1c(C(=O)NCc2cccc([N+](=O)[O-])c2)sc(=O)n1Cc1ccc(C(C)C)cc1,?,nt,i,?,?,?
O=C(COC(=O)c1nc(Cl)ccc1Cl)NC1CCCCC1,i,i,i,i,i,i
CCCCN(CC)CCCNC(=O)CCN1N=C(c2ccc(OC)cc2)CCC1=O,i,i,i,i,nt,i
CCN(CC)CCCN(Cc1cc2cc(OC)ccc2[nH]c1=O)C(=O)Nc1ccc(F)cc1,i,i,i,21µM,-51,16µM
CO/N=C(\C(=O)N[C@@H]1C(=O)N2C(C(=O)O)=C(COC(N)=O)CS[C@H]12)c1ccco1,i,?,i,i,i,i
C(=C\c1ccccn1)/c1ccccc1,?,nt,i,i,nt,i
CCN(CC)S(=O)(=O)c1ccc(S(=O)(=O)N(CC(=O)Nc2ccccc2)Cc2ccco2)cc1,i,i,i,?,i,18µM
Cn1c(/C(C#N)=C/c2ccc(O)cc2)nc2ccccc21,i,i,i,i,i,?
CCN(C(=O)c1ccc2c(c1)OCO2)C12CC3CC(CC(C3)C1)C2,?,i,i,23µM,i,?
Cc1ccc(C)c(NC(NC(=O)c2cccnc2)C(Cl)(Cl)Cl)c1 (centres undefined),i,i,i,26µM,i,23µM
